This note sets out measurements from PubChem BioAssay.

Active and inactive are the calls of the source. Unless noted, no stated cut-off is given here; in the data, active means inhibition above about 25%; inactive means the rest.

The target of the first test is Nuclear receptor coactivator 1 (Homo sapiens) (UniProt Q15788). The test can be described thus: NCOA1 GAL4-fusion reporter inhibition – cell-based, luminescence, quadruplicate, confirmation (AID 588820;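 active means mean inhibition above 46.68%, the untreated control wells mean plus 3 SD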;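 further: 0% = DMSO wells and 100% = gossypol 36 µM treated wells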). The note with it: HEK293 GAL4-SRC1 luciferase reporter, at 3.6 µM, hits give high values. (In general: Reporter assays use an easily measured gene product as a stand-in for the process of interest.)
Chain of Nuclear receptor coactivator 1 (Homo sapiens) (Q15788 whole entry, looked up, the tested form may be a part): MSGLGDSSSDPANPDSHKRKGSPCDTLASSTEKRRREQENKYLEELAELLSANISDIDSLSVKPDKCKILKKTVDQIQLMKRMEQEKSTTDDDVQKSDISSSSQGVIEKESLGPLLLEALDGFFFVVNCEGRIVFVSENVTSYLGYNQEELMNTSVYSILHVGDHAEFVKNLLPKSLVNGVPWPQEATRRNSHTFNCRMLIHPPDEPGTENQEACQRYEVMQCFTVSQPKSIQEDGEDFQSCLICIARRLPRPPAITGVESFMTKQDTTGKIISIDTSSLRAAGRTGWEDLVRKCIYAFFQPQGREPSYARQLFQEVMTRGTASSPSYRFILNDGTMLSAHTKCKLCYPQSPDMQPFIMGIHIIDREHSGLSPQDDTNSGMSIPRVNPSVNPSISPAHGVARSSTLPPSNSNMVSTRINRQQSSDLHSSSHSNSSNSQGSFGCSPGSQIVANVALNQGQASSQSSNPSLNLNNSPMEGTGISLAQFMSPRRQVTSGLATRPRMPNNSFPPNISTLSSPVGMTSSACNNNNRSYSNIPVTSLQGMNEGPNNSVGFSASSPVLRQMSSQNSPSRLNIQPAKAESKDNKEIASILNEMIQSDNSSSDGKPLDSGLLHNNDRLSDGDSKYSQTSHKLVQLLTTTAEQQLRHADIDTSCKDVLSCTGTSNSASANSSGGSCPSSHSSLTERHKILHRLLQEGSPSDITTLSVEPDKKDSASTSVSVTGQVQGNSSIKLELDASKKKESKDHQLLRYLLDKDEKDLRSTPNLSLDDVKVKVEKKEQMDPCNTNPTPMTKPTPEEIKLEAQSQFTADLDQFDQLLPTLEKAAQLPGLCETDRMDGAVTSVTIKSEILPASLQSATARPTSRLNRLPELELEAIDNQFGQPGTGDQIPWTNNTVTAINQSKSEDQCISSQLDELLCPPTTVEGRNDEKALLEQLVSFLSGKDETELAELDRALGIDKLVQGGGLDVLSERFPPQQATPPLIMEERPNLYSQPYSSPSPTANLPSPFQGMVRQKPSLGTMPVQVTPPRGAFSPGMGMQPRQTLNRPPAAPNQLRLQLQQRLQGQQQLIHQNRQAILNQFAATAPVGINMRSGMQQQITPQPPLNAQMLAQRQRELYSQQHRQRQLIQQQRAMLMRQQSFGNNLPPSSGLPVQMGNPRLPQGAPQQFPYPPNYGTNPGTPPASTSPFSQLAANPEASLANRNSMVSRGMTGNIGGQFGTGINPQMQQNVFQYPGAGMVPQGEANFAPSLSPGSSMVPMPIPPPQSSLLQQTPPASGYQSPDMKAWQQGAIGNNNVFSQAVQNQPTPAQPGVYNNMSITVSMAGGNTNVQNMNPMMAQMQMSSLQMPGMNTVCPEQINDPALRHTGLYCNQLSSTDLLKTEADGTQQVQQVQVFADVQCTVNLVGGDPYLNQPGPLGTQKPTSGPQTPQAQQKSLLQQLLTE
As a reminder, the inhibition is the relative decrease from the control value, in per cent. `CCOc1cccc2cc(C(=O)N3CC(C)OC(C)C3)c(=O)oc12` (stereo not given): the inhibition was -9.95% (inactive).
The same measure, in the same setting: the figure for `CN(C)C(=O)c1cccc(-c2cnc3cccnn23)c1` is -7.49% (inactive); for `CCOc1cc(/C=N/Nc2nc3ccccc3[nH]2)cc(Br)c1OCC(=O)N(C)C` it is -9.77% (inactive).
Take `COc1ccc(S(=O)(=O)N2CCCCCC2)cc1C(=O)N(C)CCOc1ccccc1`: the inhibition is 5.04% (inactive).
Still for that read-out and setting: as for `CN(C)S(=O)(=O)c1ccc(N2CCCC2)c(C(=O)OCC(=O)NC2(C#N)CCCCC2)c1`, the figure is 4.07% (inactive); as for `CCOc1ccc(NC(=O)CN(C)C(=O)C2CCN(c3ncnc4sc(C)c(C)c34)CC2)cc1OCC`, 0.38% (inactive); as for `CCOC(=O)c1[nH]c(C)c(C(=O)OCc2ccc(C)cc2)c1C`, 4.43% (inactive).
As for `CN(Cc1ccc(F)cc1)C(=O)c1cccc(S(=O)(=O)N2CCN(c3ccccc3)CC2)c1`, the inhibition is -0.46% (inactive).
As to `CC(OC(=O)CSCC(=O)Nc1ccc(Cl)cc1)C(=O)N(C)Cc1ccccc1` (stereo not given), the inhibition was -7.38% (inactive).
The same measure, in the same setting: as for `Fc1cccc(Cl)c1Cn1nnc2c(NCc3ccncc3)ncnc21`, the figure is -0.7% (inactive); as for `O=C(COC(=O)COc1ccccc1)NCCc1ccccc1`, -16.7% (inactive); as for `COc1ccccc1C(=O)N(Cc1ccc(C)o1)C1CCS(=O)(=O)C1` (stereo not given), -7.5% (inactive).
Same read-out and setting: as for `O=C(Nc1cccc(Br)c1)c1cc(S(=O)(=O)N2CCOCC2)cs1`, the figure is -2.57% (inactive); as for `COc1ccc(S(=O)(=O)N(C)c2ccc(C(=O)Nc3cccnc3)cc2)cc1OC`, 14.3% (inactive).
As to `COc1ccc(-c2[nH]ncc2CN(C)Cc2nonc2C)c(OC)c1`, the inhibition was -25% (inactive).
For `CCOP(=O)(OCC)C(NC(=O)c1cccs1)c1ccccc1` (stereo not given), the inhibition is -44.8% (inactive).
As to `Cc1cccc(C(C)C)c1-n1nnnc1-c1ccccc1`, the inhibition was -4.66% (inactive).
With `C/C(=N\N=C1\NC(=O)C(CC(=O)O)S1)c1ccccn1` (stereo not given), the inhibition is -1.33% (inactive).
As for `COc1cccc(/C=N/NC(=O)CSc2ccccc2C)c1O`, the inhibition was -0.52% (inactive).
For the molecule `N#Cc1c(N)nc2c(c1-c1ccc(F)cc1)CCC2`, the inhibition is -6.03% (inactive).
The same measure, in the same setting: the figure for `Cc1cc(C)n(-c2ccc(C(=O)Nc3ccc(C)c(S(=O)(=O)N4CCOCC4)c3)cc2)n1` is 0.36% (inactive).
Still for that read-out and setting: the figure for `COC(=O)C1CCCCN1C(=O)c1cc(COc2cccc3cnccc23)on1` (stereo not given) is 30.8% (inactive); for `Cc1oc(C(C)(C)C)cc1C(=O)N1CCN(c2ccc(C(F)(F)F)cn2)CC1` it is 0.89% (inactive); for `CCN(CC)c1ccc(NC(=O)CSc2n[nH]c(-c3ccco3)n2)cc1` it is -8.8% (inactive).
Still for that read-out and setting: the figure for `CCc1nc2c(OCc3c(C)noc3C)cccn2c1N(C=O)Cc1ccccc1` is -4.23% (inactive); for `CCN(CC)S(=O)(=O)c1cc(NC(=O)C2CCN(c3ncnc4sc(C)c(C)c34)CC2)ccc1Cl` it is 3.49% (inactive); for `Cc1ccccc1CN1CCC(Oc2ccc(C(=O)NCc3ccccn3)cc2)CC1` it is -15.8% (inactive).
On to `O=C(COc1ccccc1-c1ccccc1)N/N=C/c1ccncc1`, for which the inhibition was -7.29% (inactive).
The same measure, in the same setting: the figure for `CCNc1nc2c(c(=O)n(C)c(=O)n2C)n1Cc1ccc(Cl)cc1` is -0.87% (inactive); for `Cc1nn(-c2ccccc2)c(C)c1NC(=O)COC(=O)C1CC(=O)N(CCc2ccccc2)C1` (stereo not given) it is -14.4% (inactive).
As for `O=C(NCc1ccncc1)C1CCCN(S(=O)(=O)c2ccc(Br)cc2)C1` (stereo not given), the inhibition was -1.35% (inactive).
Take `COC(=O)c1ccc(C(=O)N2CCCC(Nc3ccc(F)c(F)c3)C2)cc1` (stereo not given): the inhibition was -59.6% (inactive).
Same read-out and setting: the figure for `CCOc1cc(C(=S)N2CCCCC2)ccc1OCC(=O)NCc1ccccc1` is -15.9% (inactive).
On the same count and under the same terms, as for `CC1CC(C)CN(c2ncnc3c2cnn3-c2ccc(Cl)cc2)C1` (stereo not given), the figure is -96.6% (inactive).
Regarding `CO/N=C/C(c1ccc(Cl)nc1)S(=O)(=O)c1ccccc1` (stereo not given), the inhibition is -12.5% (inactive).
Still for that read-out and setting: the figure for `CCc1ccc(-c2nnn(CCC(=O)OC)n2)cc1` is -2.93% (inactive).
On to `O=C(CSC1=NS(=O)(=O)c2cc(Cl)ccc2N1)Nc1ccccc1C(F)(F)F`, for which the inhibition was -22.4% (inactive).
Still for that read-out and setting: the figure for `N#Cc1cc2ccncc2c2ccccc12` is 30.8% (inactive); for `COc1cc(NC(=O)c2cccc3c(-c4cccnc4)coc23)cc(OC)c1OC` it is -19.1% (inactive); for `CC(C)C(=O)N1CCN(c2ccc(NC(=O)c3ccc4c(c3)OCCO4)cc2Cl)CC1` it is -52.5% (inactive).

Test system in the next test: not listed separately
The test can be described thus: repression of VP16-driven luciferase reporter – cell-based, luminescence, high throughput, counter-screen for SRC1 inhibitor project (AID 588824). The note with it: cell-based VP16 transactivation luciferase luminescence; at 3.6 µM; hits give high values.
For `CCOc1cccc2cc(C(=O)N3CC(C)OC(C)C3)c(=O)oc12` (stereo not given), the inhibition is -2.83% (inactive).
In the case of `CN(C)C(=O)c1cccc(-c2cnc3cccnn23)c1`, the inhibition was 7.53% (inactive).
Consider `CCOc1cc(/C=N/Nc2nc3ccccc3[nH]2)cc(Br)c1OCC(=O)N(C)C`, for which the inhibition is -3.09% (inactive).
Same read-out and setting: the figure for `COc1ccc(S(=O)(=O)N2CCCCCC2)cc1C(=O)N(C)CCOc1ccccc1` is -8.6% (inactive); for `CN(C)S(=O)(=O)c1ccc(N2CCCC2)c(C(=O)OCC(=O)NC2(C#N)CCCCC2)c1` it is -9.13% (inactive); for `CCOc1ccc(NC(=O)CN(C)C(=O)C2CCN(c3ncnc4sc(C)c(C)c34)CC2)cc1OCC` it is 3.14% (inactive).
On the same count and under the same terms, the figure for `CCOC(=O)c1[nH]c(C)c(C(=O)OCc2ccc(C)cc2)c1C` is 5.19% (inactive).
Regarding `CN(Cc1ccc(F)cc1)C(=O)c1cccc(S(=O)(=O)N2CCN(c3ccccc3)CC2)c1`, the inhibition is 15% (inactive).
Still for that read-out and setting: the figure for `CC(OC(=O)CSCC(=O)Nc1ccc(Cl)cc1)C(=O)N(C)Cc1ccccc1` (stereo not given) is 1.96% (inactive).
Same read-out and setting: the figure for `Fc1cccc(Cl)c1Cn1nnc2c(NCc3ccncc3)ncnc21` is 4.51% (inactive); for `O=C(COC(=O)COc1ccccc1)NCCc1ccccc1` it is -1.43% (inactive); for `COc1ccccc1C(=O)N(Cc1ccc(C)o1)C1CCS(=O)(=O)C1` (stereo not given) it is 3.3% (inactive).
Same read-out and setting: as for `O=C(Nc1cccc(Br)c1)c1cc(S(=O)(=O)N2CCOCC2)cs1`, the figure is -2.73% (inactive); as for `COc1ccc(S(=O)(=O)N(C)c2ccc(C(=O)Nc3cccnc3)cc2)cc1OC`, 17.4% (inactive).
`COc1ccc(-c2[nH]ncc2CN(C)Cc2nonc2C)c(OC)c1`: the inhibition is -13.1% (inactive).
The same measure, in the same setting: as for `CCOP(=O)(OCC)C(NC(=O)c1cccs1)c1ccccc1` (stereo not given), the figure is -3.21% (inactive).
Still for that read-out and setting: the figure for `Cc1cccc(C(C)C)c1-n1nnnc1-c1ccccc1` is 13.5% (inactive).
Still for that read-out and setting: the figure for `C/C(=N\N=C1\NC(=O)C(CC(=O)O)S1)c1ccccn1` (stereo not given) is -8.7% (inactive); for `COc1cccc(/C=N/NC(=O)CSc2ccccc2C)c1O` it is 6.05% (inactive); for `N#Cc1c(N)nc2c(c1-c1ccc(F)cc1)CCC2` it is -10.2% (inactive).
As for `Cc1cc(C)n(-c2ccc(C(=O)Nc3ccc(C)c(S(=O)(=O)N4CCOCC4)c3)cc2)n1`, the inhibition was -1.58% (inactive).
The same measure, in the same setting: the figure for `COC(=O)C1CCCCN1C(=O)c1cc(COc2cccc3cnccc23)on1` (stereo not given) is 43.3% (active); for `Cc1oc(C(C)(C)C)cc1C(=O)N1CCN(c2ccc(C(F)(F)F)cn2)CC1` it is 15.2% (inactive).
Same read-out and setting: the figure for `CCN(CC)c1ccc(NC(=O)CSc2n[nH]c(-c3ccco3)n2)cc1` is -1.86% (inactive); for `CCc1nc2c(OCc3c(C)noc3C)cccn2c1N(C=O)Cc1ccccc1` it is -5.1% (inactive).
Still for that read-out and setting: the figure for `CCN(CC)S(=O)(=O)c1cc(NC(=O)C2CCN(c3ncnc4sc(C)c(C)c34)CC2)ccc1Cl` is 34.4% (active).
For `Cc1ccccc1CN1CCC(Oc2ccc(C(=O)NCc3ccccn3)cc2)CC1`, the inhibition was 8.1% (inactive).
The same measure, in the same setting: the figure for `O=C(COc1ccccc1-c1ccccc1)N/N=C/c1ccncc1` is 13.6% (inactive); for `CCNc1nc2c(c(=O)n(C)c(=O)n2C)n1Cc1ccc(Cl)cc1` it is 23.4% (inactive); for `Cc1nn(-c2ccccc2)c(C)c1NC(=O)COC(=O)C1CC(=O)N(CCc2ccccc2)C1` (stereo not given) it is 2.89% (inactive).
The same measure, in the same setting: as for `O=C(NCc1ccncc1)C1CCCN(S(=O)(=O)c2ccc(Br)cc2)C1` (stereo not given), the figure is 14.6% (inactive); as for `COC(=O)c1ccc(C(=O)N2CCCC(Nc3ccc(F)c(F)c3)C2)cc1` (stereo not given), -10.7% (inactive); as for `CCOc1cc(C(=S)N2CCCCC2)ccc1OCC(=O)NCc1ccccc1`, -12.5% (inactive).
On the same count and under the same terms, as for `CC1CC(C)CN(c2ncnc3c2cnn3-c2ccc(Cl)cc2)C1` (stereo not given), the figure is -50.9% (inactive); as for `CO/N=C/C(c1ccc(Cl)nc1)S(=O)(=O)c1ccccc1` (stereo not given), -1.73% (inactive).
For `CCc1ccc(-c2nnn(CCC(=O)OC)n2)cc1`, the inhibition was 9.9% (inactive).
Same read-out and setting: the figure for `O=C(CSC1=NS(=O)(=O)c2cc(Cl)ccc2N1)Nc1ccccc1C(F)(F)F` is -12.3% (inactive); for `N#Cc1cc2ccncc2c2ccccc12` it is 16.7% (inactive).
On the same count and under the same terms, as for `COc1cc(NC(=O)c2cccc3c(-c4cccnc4)coc23)cc(OC)c1OC`, the figure is 28.3% (active); as for `CC(C)C(=O)N1CCN(c2ccc(NC(=O)c3ccc4c(c3)OCCO4)cc2Cl)CC1`, -6.57% (inactive).
